High-throughput results deposited in PubChem BioAssay by National Center for Advancing Translational Sciences (NCATS).
Compounds with a hit are over-represented: about 18% of the library has one in this group of screens.
TDP1 cell noCPT: qHTS for Inhibitors of human tyrosyl-DNA phosphodiesterase 1 (TDP1): qHTS in cells in absence of CPT. 420,000 tested, 15% active. AID 686978, 2013. DT40 Tdp1-/- hTDP1 cells, no CPT, ATP luminescence, 48 h. Potency, µM (series often up to 46.2 µM), usual class: inhibitors; note: nearly all actives have a fitted effect of over 55% in size
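Stably hTDP1-transfected Tdp1-null chicken DT40 cells were treated with library compounds minus camptothecin and grown for at least 48 hr at 37 °C, after which cellular ATP was quantified by luminescence.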
TDP1 cell CPT: growth inhibition of DT40 Tdp1-/-;hTDP1 cells with camptothecin (screen for TDP1 inhibitors); chicken DT40 Tdp1-/-;hTDP1 cells + 20 nM CPT, ATP luminescence, 48 h; Potency, µM (highest dose often 46.2 µM), most hits filed as inhibitors; 420,000 tested, 12% active; AID 686979; note: nearly all actives have a fitted effect of over 55% in size
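Cell growth measured by CellTiter-Glo luminescence after a minimum 48 h, 37 C compound exposure with 20 nM CPT in Tdp1-knockout DT40 cells stably expressing hTDP1, seeded 400/well; qHTS titration format.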
RORgamma inh: inhibitors of mouse ROR gamma transcriptional activity; P51450; Drosophila S2 Gal4-RORgamma UAS-luciferase reporter, 20 h; Potency, µM (titrated, usually from 53.6 µM), hits mostly inhibitors; 310,000 tested, 5.4% active; AID 2551; note: nearly all actives have a fitted effect of over 60% in size
Target sequence (P51450 whole entry, looked up, the tested form may be a part): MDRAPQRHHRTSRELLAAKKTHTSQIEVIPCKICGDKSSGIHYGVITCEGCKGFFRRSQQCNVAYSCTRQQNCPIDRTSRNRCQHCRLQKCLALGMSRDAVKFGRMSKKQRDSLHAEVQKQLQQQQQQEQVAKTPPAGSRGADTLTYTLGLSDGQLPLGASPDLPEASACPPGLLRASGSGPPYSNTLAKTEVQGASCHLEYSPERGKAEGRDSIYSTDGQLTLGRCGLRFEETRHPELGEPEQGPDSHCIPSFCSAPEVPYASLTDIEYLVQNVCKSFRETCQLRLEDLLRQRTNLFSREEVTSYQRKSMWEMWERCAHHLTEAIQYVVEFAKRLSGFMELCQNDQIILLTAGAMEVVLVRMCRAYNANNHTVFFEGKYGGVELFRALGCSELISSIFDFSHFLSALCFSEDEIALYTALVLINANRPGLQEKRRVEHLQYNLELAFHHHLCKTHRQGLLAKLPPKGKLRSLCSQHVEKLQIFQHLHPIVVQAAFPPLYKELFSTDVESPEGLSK
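Stably transfected Drosophila Schneider cells are the test system, with ROR gamma fused to Gal4 and luciferase under UAS control; luminescence is read after 20 hr of 700 uM copper sulfate induction at ambient temperature.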
LDHA block: LDHA (human) enzyme inhibition. P00338. purified LDHA, NADH/diaphorase-resazurin fluorescence; active compounds read low. activity change, % (values are at about 110 or 230 µM). 480,000 tested, 0.15% active; in the data active = activity change below about -30%; inconclusive = mostly about -25% to -30%
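LDH5 2 nM; NADH 0.06 mM, pyruvate 0.2 mM; 200 mM Tris pH 7.4, EDTA, Tween-20; 5 min RT. Detection: diaphorase 0.133 mg/mL + resazurin 37 µM, fluorescence ex540/em590 at 0 and 20 min; normalized to enzyme-free and DMSO wells.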
IL1B secr inh: inflammasome signaling inhibition, IL-1 beta readout. THP-1 LPS/ATP IL-1B secretion, AlphaLISA, 16 h; active compounds read low. activity change, % at 57.5 µM. 360,000 tested, 4.7% active; in the data active = activity change below about -50%; inconclusive = mostly about -30% to -49%
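THP-1 cells pretreated 1 hr with compounds (up to 57.5 uM final), then stimulated with LPS (250 ng/mL final) plus ATP (1.25 mM final); secreted IL-1B measured by AlphaLISA after 16 hr, decreased signal indicating inhibition.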
VP16 counter: Gal4-VP16 reporter inhibition counter-screen; 310,000 tested, 3.5% active; Potency, µM (top dose mostly 53.6 µM), actives largely listed as inhibitors; Drosophila S2 Gal4-VP16 UAS-luciferase, luminescence, 20 h;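 note: Gal4-VP16 expression switched on by copper sulfate through the metallothionein promoter; nearly all actives have a fitted effect of over 50% in size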
Numbers stand for hits; ! = not active in a repeat. Unless noted, calls come from the whole dose curve; as a rule, active = well fitted curve in the direction sought with a large enough effect; inconclusive = small, poorly fitted or top-dose-only effect, or another doubt; inactive = no such curve, though single readings can be large; an effect the other way counts as inactive or inconclusive.

How did Cc1cccc(N(CC(=O)NC2CCCC2)C(=O)c2cc3cc4cccc(C)c4nc3s2)c1C do in these assays?
TDP1 cell noCPT: 16.4µM; TDP1 cell CPT: 18.4µM; RORgamma inh: inactive; LDHA block: inactive; IL1B secr inh: inconclusive; VP16 counter: inactive

How did CC(C)(C)NCC(O)COc1ccccc1C(=O)CCc1ccccc1 (stereo unspecified) do in these assays?
TDP1 cell noCPT: 14.6µM; TDP1 cell CPT: 16.4µM; RORgamma inh: inconclusive; LDHA block: inactive; IL1B secr inh: -76.9; VP16 counter: inactive

How did CCc1ccc(-c2cc(C(=O)NCc3ccccn3)c3ccccc3n2)cc1 do in these assays?
TDP1 cell noCPT: inconclusive; TDP1 cell CPT: inconclusive; RORgamma inh: inconclusive; LDHA block: inactive; IL1B secr inh: inconclusive; VP16 counter: inconclusive

What do the screens show for `CCOC(=O)Cn1c(CN2CCc3ccccc3C2)nc2c1c(=O)n(C)c(=O)n2C`?
TDP1 cell noCPT: 4.61µM; TDP1 cell CPT: 4.11µM; RORgamma inh: inactive; LDHA block: inactive; IL1B secr inh: inactive; VP16 counter: 3.98µM

How did COc1ccc(NC(=O)C2CCCN(S(=O)(=O)c3cccs3)C2)cc1OC (stereo unspecified) do in these assays?
TDP1 cell noCPT: inconclusive; TDP1 cell CPT: inconclusive; RORgamma inh: inactive; LDHA block: inactive; IL1B secr inh: inactive; VP16 counter: inactive

How did OCCN(CCO)c1cc2c3ccccc3ccc2c2ccccc12 do in these assays?
TDP1 cell noCPT: 16.4µM; TDP1 cell CPT: inconclusive; LDHA block: inactive; IL1B secr inh: -65.2

Results for Cc1cccc(N2CCN(C(=O)CNC(=O)Cc3ccccc3)CC2)c1C ?
TDP1 cell noCPT: inconclusive; TDP1 cell CPT: inconclusive; LDHA block: inactive; IL1B secr inh: inactive

How did CCCCOc1cc(C(=O)NCCN(CC)CC)c2ccccc2n1 do in these assays?
TDP1 cell noCPT: 7.31µM; TDP1 cell CPT: 20.6µM!; RORgamma inh: inactive; LDHA block: inactive; IL1B secr inh: -50.2!; VP16 counter: inconclusive

Results for O=C(NC1CCc2ccccc21)c1cc(COc2cncc(Cl)c2)on1 (stereo unspecified) ?
TDP1 cell noCPT: inconclusive; TDP1 cell CPT: 9.2µM; RORgamma inh: inactive; LDHA block: inactive; IL1B secr inh: -62; VP16 counter: inconclusive

What do the screens show for `CCOC(=O)c1cc2c(=O)n3ccccc3nc2n(Cc2ccco2)c1=NC(=O)c1ccc(C(C)(C)C)cc1`?
TDP1 cell noCPT: inactive; TDP1 cell CPT: inactive; LDHA block: inactive

How did COc1ccc(N=C2C(=O)N3c4c(cccc42)C(C)=CC3(C)C)cc1 do in these assays?
TDP1 cell noCPT: 2.59µM; TDP1 cell CPT: 5.17µM; RORgamma inh: inactive; LDHA block: inactive; IL1B secr inh: inactive; VP16 counter: inactive

What do the screens show for `COc1ccc(/C=N\NC(=O)COc2ccccc2Cl)cc1Cn1nc(C)cc1C`?
TDP1 cell noCPT: 23µM; TDP1 cell CPT: inconclusive; RORgamma inh: inconclusive; LDHA block: inactive; IL1B secr inh: inactive; VP16 counter: inconclusive

What do the screens show for `Cc1ccc(C)c(NC(=O)CCc2c(C)n(C)c3cc(-c4ccccc4C)nn3c2=O)c1`?
TDP1 cell noCPT: 15µM; TDP1 cell CPT: 21µM; LDHA block: inactive

Results for C=CC[C@@H](CC(=O)N(CCO)Cc1ccccc1)C(=O)N[C@H](COC(=O)[C@@H](CC=C)CC(=O)OC(C)(C)C)C(C)(C)C ?
TDP1 cell noCPT: inconclusive; TDP1 cell CPT: inconclusive; LDHA block: inactive; IL1B secr inh: -58

What do the screens show for `COc1ccc(NC(=O)C2=CC(c3cccs3)=NS(=O)(=O)N2C)cc1`?
TDP1 cell noCPT: inconclusive; TDP1 cell CPT: inconclusive; RORgamma inh: inactive; LDHA block: inactive; IL1B secr inh: inactive; VP16 counter: inactive

Results for COc1cccc(C2=NN(S(=O)(=O)c3ccccc3)C(c3ccc4nccnc4c3)C2)c1 (stereo unspecified) ?
LDHA block: inactive

What do the screens show for `CC(C)c1cc(C(=O)Nc2ccc(NC(N)=O)cc2)c2ccccc2n1`?
LDHA block: inactive

What do the screens show for `O=C(NCc1ccco1)c1cc(-c2ccccn2)nc2cc(F)ccc12`?
LDHA block: inactive

What do the screens show for `C=CCN(C(=O)CCc1ccccc1OC)c1nc(-c2ccc(S(C)(=O)=O)cc2)cs1`?
TDP1 cell noCPT: 9.2µM; TDP1 cell CPT: 16µM; RORgamma inh: inconclusive; LDHA block: inactive; IL1B secr inh: -57; VP16 counter: inactive

Results for CC(Sc1nnc(N2CCOCC2)n1-c1ccccc1)C(=O)c1ccc(Br)cc1 (stereo unspecified) ?
LDHA block: inactive

What do the screens show for `COc1ccc(S(=O)(=O)Oc2ccc3ccccc3c2)cc1`?
TDP1 cell noCPT: 29.1µM; TDP1 cell CPT: 16.4µM; RORgamma inh: inactive; LDHA block: inactive; IL1B secr inh: inactive; VP16 counter: inactive

What do the screens show for `c1ccc2c(CCNc3ncnc4nc[nH]c34)c[nH]c2c1`?
TDP1 cell noCPT: 12µM; TDP1 cell CPT: 6.5µM; RORgamma inh: inconclusive; LDHA block: inactive; IL1B secr inh: inactive; VP16 counter: inconclusive

Results for CC(C)c1nnc(NC(=O)CCC(=O)NC2CCCCC2)s1 ?
TDP1 cell noCPT: inactive; TDP1 cell CPT: inactive; RORgamma inh: inactive; LDHA block: inactive; IL1B secr inh: inactive; VP16 counter: inactive

Results for CC1Cc2ccccc2N1C(=O)CSc1nnnn1C (stereo unspecified) ?
TDP1 cell noCPT: inactive; TDP1 cell CPT: inactive; RORgamma inh: inactive; LDHA block: inactive; IL1B secr inh: inactive; VP16 counter: inactive

How did Cn1cccc1/C=C1\CCc2ccccc2C1=O do in these assays?
TDP1 cell noCPT: inconclusive; TDP1 cell CPT: inconclusive; RORgamma inh: 13µM; LDHA block: inactive; IL1B secr inh: inconclusive; VP16 counter: inactive

How did COCCNc1nc(NCC2CCCCC2)c2sc(-c3ccccc3)cc2n1 do in these assays?
TDP1 cell noCPT: 8.2µM; TDP1 cell CPT: 15µM; LDHA block: inactive; IL1B secr inh: -103

Results for CCCN(Cc1cc2cc(OC)ccc2[nH]c1=O)C(=O)c1ccco1 ?
TDP1 cell noCPT: 16.4µM; TDP1 cell CPT: 29.1µM; RORgamma inh: inconclusive; LDHA block: inactive; IL1B secr inh: inactive; VP16 counter: inactive

How did Cc1ccc2c(CN(C)CCOc3ccc(Cl)cc3)cc(=O)oc2c1 do in these assays?
LDHA block: inactive

Results for Cn1ccnc1C(=O)c1cccc(NC(=O)C(=O)NCc2ccccc2)c1 ?
LDHA block: inactive

What do the screens show for `CCNC(=O)/C(C#N)=C/c1c(N2CCCCCC2)nc2ccccn2c1=O`?
TDP1 cell noCPT: inconclusive; TDP1 cell CPT: inactive; RORgamma inh: inactive; LDHA block: inactive; IL1B secr inh: inactive; VP16 counter: inactive

What do the screens show for `N#Cc1ccc(CSc2ccc(S(=O)(=O)N3CCCC3)cn2)cc1`?
TDP1 cell noCPT: 26µM; TDP1 cell CPT: inconclusive; LDHA block: inactive; IL1B secr inh: inactive

How did Cc1oc2cc(OCC(=O)O)ccc2c(=O)c1Oc1ccccc1Br do in these assays?
LDHA block: inactive

Results for CN(Cc1ccccc1)c1ccc(-c2nc(-c3ccncc3)no2)cc1[N+](=O)[O-] ?
TDP1 cell noCPT: 18µM; TDP1 cell CPT: 21µM; LDHA block: inactive

Results for O=C(Nc1cccc(Cl)c1)c1nn(Cc2ccccc2)c(=O)c2ccccc12 ?
LDHA block: inactive
